Compounds with a hit are over-represented: about 0.85% of the library has one in this group of screens.
B2AR arrestin – beta2AR (human) beta-arrestin recruitment activity. 330,000 tested, 0.02% active. beta-arrestin recruitment to beta2AR, cell-based reporter. P07550. Potency, µM (doses to about 46.1 µM), most hits filed as activators; further: nearly all actives have a fitted effect of over 65% in size
Target sequence (P07550 whole entry, looked up): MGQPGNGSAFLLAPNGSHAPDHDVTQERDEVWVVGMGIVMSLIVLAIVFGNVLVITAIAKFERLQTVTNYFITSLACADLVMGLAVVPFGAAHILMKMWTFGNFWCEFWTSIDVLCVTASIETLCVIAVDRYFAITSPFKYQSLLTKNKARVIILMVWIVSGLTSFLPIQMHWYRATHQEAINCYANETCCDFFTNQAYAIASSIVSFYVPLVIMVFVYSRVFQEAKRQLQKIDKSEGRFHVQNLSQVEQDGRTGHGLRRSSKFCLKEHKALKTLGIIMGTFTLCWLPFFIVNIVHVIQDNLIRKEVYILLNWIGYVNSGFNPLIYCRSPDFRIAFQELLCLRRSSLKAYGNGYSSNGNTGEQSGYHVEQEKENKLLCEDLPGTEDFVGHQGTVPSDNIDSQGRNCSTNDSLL
GAA glycogen mod – alters human alpha-glucosidase cleavage of glycogen | P10253 | recombinant GAA, glycogen substrate, Amplex Red glucose oxidase fluorescence | Potency, µM (top dose mostly 76.4 µM), hits mostly inhibitors | 300,000 tested, 0.38% active | AID 2100;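 further: the screen sought inhibitors and activators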
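Recombinant human enzyme (4 nM); glycogen substrate; 37 C, 40 min, pH 5.0. Readout: coupled glucose oxidase/Amplex Red fluorescence.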
GAA inhib – inhibitors of human lysosomal alpha-glucosidase. purified human GAA, 4-MU-alpha-glucoside fluorescence. Potency, µM (highest dose often 76.9 µM), actives largely listed as inhibitors. 200,000 tested, 0.005% active. AID 1466
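Human alpha-glucosidase, 4 nM, pre-mixed with test compounds before 400 uM 4-methylumbelliferyl substrate; 20 min room temperature at pH 5.0. Fluorescence read after pH 10 stop; AC50 values from Hill-equation fits.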
GAA spleen mod – inhibitors or activators of human alpha-glucosidase in spleen homogenate | 240,000 tested, 0.006% active | Potency, µM (series often up to 79.9 µM), hits mostly inhibitors | human spleen homogenate, 4-MU-alpha-glucoside fluorescence | AID 2112
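Human spleen homogenate (1 ug) incubated with compounds and 1 mM 4-methylumbelliferyl-alpha-D-glucopyranoside in pH 5.0 citrate/phosphate buffer, 37 C, 40 min. Stopped at pH 10; 4-MU fluorescence (Ex 365/Em 440 nm); AC50 by Hill fit.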
FBPA coupling cs – coupling enzyme interference in Giardia aldolase counter-screen; coupling enzyme system counterscreen, AmpLite Red fluorescence; activity change, negative = inhibition, % at 58.2 µM, hits read low; 290,000 tested, 0.67% active; AID 2472; in the data active means activity change below about -30%
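Activity here indicates interference with the coupling reaction, not aldolase inhibition. Compounds at 57.5 uM final met coupling enzymes for 10 min at RT; substrate and AmpLite Red detection followed, with a 525/598 nm fluorescence read after 20 min.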
Large screens that a line does not name were inactive; ! = not confirmed by another sample. Unless noted, the call rests on the fitted dose curve; in most records, active means well fitted curve in the direction sought with a large enough effect; inconclusive means small, poorly fitted or top-dose-only effect, or another doubt; inactive means no such curve, though single readings can be large; an effect the other way counts as inactive or inconclusive.

Cc1c(N2C(=O)/C(=C3/C(=O)N(C)c4ccccc43)SC2=S)c(=O)n(-c2ccccc2)n1C	none
Cc1ccc(NS(=O)(=O)c2cccc3nsnc23)cc1	FBPA coupling cs -37.8
COc1ccc(C)cc1NC(=O)C1CCN(S(=O)(=O)c2c(C)noc2/C=C/c2ccco2)CC1	none (no result: B2AR arrestin, GAA inhib, GAA spleen mod, FBPA coupling cs)
COc1cc(/C=N/Nc2nn3cnnc3c3ccccc23)ccc1O	GAA glycogen mod 18µM
ONCc1ccccc1	none (no result: B2AR arrestin, GAA glycogen mod, GAA inhib)
O=C(Nc1ccc(Cl)cc1)NC1CCCCC1	none
COc1ccc2c(c1)c(C(=O)N/N=C/c1ccc(Br)cc1)c(C)n2C	none (no result: GAA inhib)
O=C(O)CCC/C=C\C/C=C\C=C\[C@@H](O)C/C=C\CCCCCO	none (no result: B2AR arrestin, GAA glycogen mod, GAA inhib)
CCC(=O)NC1=C(Cl)C(=O)C(NC(=O)CC)=C(Cl)C1=O	FBPA coupling cs -89.9
CCN(CC)C(=O)Cn1c(=O)n(-c2ccc(C)c(C)c2)c(=O)c2c3c(sc21)CCCCC3	none (no result: B2AR arrestin, GAA inhib, GAA spleen mod, FBPA coupling cs)
COc1ccc(/C=N/Nc2cc(N(C)C)nc(N(C)C)n2)cc1	FBPA coupling cs -42
COc1ccc(OC)c(C2=Nn3c(nnc3-c3ccccc3OC)SC2)c1	none (no result: B2AR arrestin, GAA glycogen mod, GAA inhib)
O=C(CCS(=O)(=O)c1ccc(F)cc1)Nc1ccc(N2CCN(Cc3ccccc3)CC2)cc1	none (no result: GAA glycogen mod, GAA inhib, GAA spleen mod, FBPA coupling cs)
COc1ccc2c(c1)n([O-])c1c([n+]2=O)CCC1	none (no result: GAA inhib)
NC(=S)N/N=C1/CCSc2ccc3ccccc3c21	GAA glycogen mod 28.2µM
Cc1c(N=Cc2ccc(Cl)o2)c(=O)n(-c2ccccc2)n1C	GAA glycogen mod 4.5µM
CC(=O)NC1=C(Nc2ccc(N(C)C)cc2)C(=O)c2ccccc2C1=O	GAA glycogen mod inconclusive (no result: GAA inhib, GAA spleen mod)
COc1ccccc1C(=O)NC(=S)N1CCCc2ccccc21	FBPA coupling cs -39
CCOC(=O)C1CCN(C(=O)c2cc(COc3ccc(OC)c4ccccc34)on2)CC1	FBPA coupling cs -37 (no result: GAA inhib, GAA spleen mod)
COC(=O)C1C[C@@H]2C3=C(C(=O)[C@@](C)(NC(=O)c4ccccc4)C3[C@H](C(=O)OC)C1)[C@H](C)n1c(=O)n(-c3ccccc3)c(=O)n12 (some centres not stated)	none (no result: B2AR arrestin, GAA glycogen mod, GAA inhib)
COc1ccc(NC(=S)Nc2ccc3nccnc3c2)cc1	FBPA coupling cs -38
COC(=O)[C@H](Cc1ccccc1)NC(=O)[C@@H](C)CO	none (no result: B2AR arrestin, GAA glycogen mod, GAA inhib)
COC(=O)c1c(N)n(-c2ccc(NC(C)=O)cc2)c2nc3ccccc3nc12	GAA inhib inconclusive, FBPA coupling cs -30
CCC1CCCCN1CC(=O)Nc1cc(C)nn1-c1nc(C)cc(C)n1 (configuration not stated)	B2AR arrestin 35.5µM
COc1ccc(OCc2cc(C(=O)N(C)C3CCOCC3)no2)c2ccccc12	FBPA coupling cs -37 (no result: GAA inhib, GAA spleen mod)
NC(=S)N/N=C/c1c(O)ccc2ccccc12	GAA glycogen mod inconclusive (no result: GAA inhib)
CN(C)c1ccc2c(-c3ccccc3)c3ccc(=[N+](C)C)cc-3oc2c1	none (no result: B2AR arrestin, GAA glycogen mod, GAA inhib)
CCOC(=O)c1ccc2ncc(C(=O)OCC)c(Nc3ccc(C)c(Br)c3)c2c1	none (no result: B2AR arrestin, GAA inhib, GAA spleen mod, FBPA coupling cs)
Cc1[nH]c2ccccc2c1C(c1ccccn1)c1c(C)[nH]c2ccccc12	GAA inhib inconclusive, FBPA coupling cs -71
COc1cc(O)cc2cc3c(c(O)c12)C(=O)CC(C)(O)O3 (configuration not stated)	FBPA coupling cs -42.8 (no result: GAA inhib)
CNc1ccc(Br)cc(C(=O)/C=C/c2cccc(OC)c2OC)c1=O	GAA glycogen mod inconclusive, FBPA coupling cs -32
CC(=O)N1CCN(c2ccc(NCc3cccc4ccccc34)cc2)CC1	none (no result: GAA inhib, GAA spleen mod)
Cc1ccc2nc(-c3cccnc3)c(Nc3ccc(C(C)C)cc3)n2c1	none (no result: B2AR arrestin, GAA inhib, GAA spleen mod, FBPA coupling cs)
CNc1ccccc(C(=O)/C=C/c2ccccc2OC)c1=O	FBPA coupling cs -30
CC(=O)OC1CC(OC(C)=O)[C@]2(C)C(CC(=O)[C@]3(C)C2CC[C@@]2(C)C(c4ccoc4)OC(=O)C4O[C@@]423)C1(C)C (some centres not stated)	none (no result: B2AR arrestin, GAA glycogen mod, GAA inhib)
COc1ccccc1/C=C/C(C)=O	none
CC(=O)N1CCN(c2ccc(NCc3ccc(Br)o3)cc2)CC1	none (no result: GAA glycogen mod, GAA inhib, GAA spleen mod, FBPA coupling cs)
Oc1ccc(N2CCN(C(=S)NCCc3ccccc3)CC2)cc1	GAA glycogen mod 25µM

Screening results deposited in PubChem by National Center for Advancing Translational Sciences (NCATS).
